# Experimental data taken from PubChem BioAssay AID1159580 (chemical genetic matrix, 2015).
# Among all 5,500 compounds or so, about 2,000 (36%) were called active. Not shown: some 18% with an inconclusive outcome. Some of the results follow. Values without a mark were called inactive. Rule as the data show it: active = normalized growth mostly below about 0.91 (no sharp cut-off); inconclusive = no clear call, values can overlap the other calls; inactive = mostly above about 0.92.
# Assay: chemical genetic growth profiling, strain panel (AID 1159580);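 also: tested at 20 µM; growth read once vehicle control cultures reached saturation at 30 °C; 1 = growth at the plate median or of vehicle wells; lower values mean less growth of the strain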
# Details: growth OD
structure (smiles),measurement,setting,value
CCOc1cccc(C(=O)c2ccc(O)c(O)c2O)c1,normalized growth,"S. cerevisiae deletion strains, locus YKL009W, strain mrt4, hits give low values",0.914
same,normalized growth,"S. cerevisiae deletion strains, locus YKL068W, hits give low values",0.972
same,normalized growth,"S. cerevisiae deletion strains, locus YKL085W, strain MDH1 (second series), hits give low values",0.955
same,normalized growth,"S. cerevisiae deletion strains, locus YKL085W, strain MDH1, hits give low values",0.955
same,normalized growth,"S. cerevisiae deletion strains, locus YKL160W, strain elf1, hits give low values",0.93
same,normalized growth,"S. cerevisiae deletion strains, locus YKR001C, strain vps1, hits give low values",0.811 (active)
same,normalized growth,"S. cerevisiae deletion strains, locus YKR026C, strain gcn3, hits give low values",0.956
same,normalized growth,"S. cerevisiae deletion strains, locus YKR091W, strain srl3, hits give low values",0.966
same,normalized growth,"S. cerevisiae deletion strains, locus YLL001W, strain dnm1, hits give low values",0.945
same,normalized growth,"S. cerevisiae deletion strains, locus YLL026W, hits give low values",0.936
same,normalized growth,"S. cerevisiae deletion strains, locus YLL041C, strain sdh2, hits give low values",0.939
same,normalized growth,"S. cerevisiae deletion strains, locus YLR027C, strain aat2, hits give low values",0.905 (active)
same,normalized growth,"S. cerevisiae deletion strains, locus YLR039C, strain RIC1, hits give low values",0.521 (active)
same,normalized growth,"S. cerevisiae deletion strains, locus YLR058C, strain SHM2, hits give low values",0.524 (active)
same,normalized growth,"S. cerevisiae deletion strains, locus YLR102C, strain apc9, hits give low values",0.996
same,normalized growth,"S. cerevisiae deletion strains, locus YLR113W, strain HOG1, hits give low values",1.05
same,normalized growth,"S. cerevisiae deletion strains, locus YLR221C, strain rsa3, hits give low values",0.87 (active)
same,normalized growth,"S. cerevisiae deletion strains, locus YLR258W, strain gsy2, hits give low values",0.899 (active)
same,normalized growth,"S. cerevisiae deletion strains, locus YLR262C, strain YPT6 (second series), hits give low values",0.627 (active)
same,normalized growth,"S. cerevisiae deletion strains, locus YLR268W, strain sec22, hits give low values",0.72 (active)
same,normalized growth,"S. cerevisiae deletion strains, locus YLR320W, strain mms22, hits give low values",0.806 (active)
same,normalized growth,"S. cerevisiae deletion strains, locus YLR330W, strain CHS5, hits give low values",0.804 (active)
same,normalized growth,"S. cerevisiae deletion strains, locus YLR342W, strain FKS1 (second series), hits give low values",0.633 (active)
same,normalized growth,"S. cerevisiae deletion strains, locus YLR342W, strain FKS1, hits give low values",0.903 (active)
same,normalized growth,"S. cerevisiae deletion strains, locus YLR357W, strain rsc2, hits give low values",0.706 (active)
same,normalized growth,"S. cerevisiae deletion strains, locus YLR370C, strain arc18, hits give low values",0.939
same,normalized growth,"S. cerevisiae deletion strains, locus YLR371W, strain rom2, hits give low values",0.737 (active)
same,normalized growth,"S. cerevisiae deletion strains, locus YLR384C, strain iki3, hits give low values",0.938
same,normalized growth,"S. cerevisiae deletion strains, locus YLR418C, strain cdc73, hits give low values",0.563 (active)
same,normalized growth,"S. cerevisiae deletion strains, locus YML016C, strain PPZ1, hits give low values",0.71 (active)
same,normalized growth,"S. cerevisiae deletion strains, locus YML032C, strain rad52, hits give low values",0.942
same,normalized growth,"S. cerevisiae deletion strains, locus YML120C, strain ndi1, hits give low values",0.765 (active)
same,normalized growth,"S. cerevisiae deletion strains, locus YML124C, strain tub3, hits give low values",0.948
same,normalized growth,"S. cerevisiae deletion strains, locus YMR058W, strain fet3, hits give low values",0.283 (active)
same,normalized growth,"S. cerevisiae deletion strains, locus YMR078C, strain ctf18, hits give low values",0.966
same,normalized growth,"S. cerevisiae deletion strains, locus YMR125W, strain sto1, hits give low values",0.976
same,normalized growth,"S. cerevisiae deletion strains, locus YMR129W, hits give low values",0.95
same,normalized growth,"S. cerevisiae deletion strains, locus YMR205C, strain PFK2, hits give low values",0.74 (active)
same,normalized growth,"S. cerevisiae deletion strains, locus YMR223W, strain ubp8, hits give low values",0.844 (active)
same,normalized growth,"S. cerevisiae deletion strains, locus YMR231W, strain pep5, hits give low values",0.826 (active)
same,normalized growth,"S. cerevisiae deletion strains, locus YMR263W, strain SAP30, hits give low values",0.854 (active)
same,normalized growth,"S. cerevisiae deletion strains, locus YMR307W, strain GAS1, hits give low values",0.698
same,normalized growth,"S. cerevisiae deletion strains, locus YNL067W, strain RPL9B, hits give low values",0.841 (active)
same,normalized growth,"S. cerevisiae deletion strains, locus YNL071W, strain lat1, hits give low values",0.889 (active)
same,normalized growth,"S. cerevisiae deletion strains, locus YNL153C, strain GIM3, hits give low values",0.747 (active)
same,normalized growth,"S. cerevisiae deletion strains, locus YNL183C, strain NPR1, hits give low values",0.98
same,normalized growth,"S. cerevisiae deletion strains, locus YNL209W, strain ssb2, hits give low values",0.752 (active)
same,normalized growth,"S. cerevisiae deletion strains, locus YNL233W, strain BNI4, hits give low values",0.781 (active)
same,normalized growth,"S. cerevisiae deletion strains, locus YNL248C, strain rpa49, hits give low values",0.95
same,normalized growth,"S. cerevisiae deletion strains, locus YNL250W, strain rad50, hits give low values",0.937
same,normalized growth,"S. cerevisiae deletion strains, locus YNL271C, strain bni1, hits give low values",0.886 (active)
same,normalized growth,"S. cerevisiae deletion strains, locus YNL298W, strain CLA4, hits give low values",0.931
same,normalized growth,"S. cerevisiae deletion strains, locus YNL307C, strain MCK1, hits give low values",0.907
same,normalized growth,"S. cerevisiae deletion strains, locus YNL322C, strain KRE1 (second series), hits give low values",0.965
same,normalized growth,"S. cerevisiae deletion strains, locus YNR049C, strain mso1, hits give low values",0.961
same,normalized growth,"S. cerevisiae deletion strains, locus YNR052C, strain pop2, hits give low values",0.739 (active)
same,normalized growth,"S. cerevisiae deletion strains, locus YOL006C, strain TOP1, hits give low values",0.398 (active)
same,normalized growth,"S. cerevisiae deletion strains, locus YOL012C, strain htz1",0.288
same,normalized growth,"S. cerevisiae deletion strains, locus YOL147C, strain pex11, hits give low values",0.823 (active)
same,normalized growth,"S. cerevisiae deletion strains, locus YOR001W, strain rrp6, hits give low values",0.87 (active)
same,normalized growth,"S. cerevisiae deletion strains, locus YOR061W, strain CKA2, hits give low values",0.788 (active)
same,normalized growth,"S. cerevisiae deletion strains, locus YOR069W, strain VPS5, hits give low values",0.808 (active)
same,normalized growth,"S. cerevisiae deletion strains, locus YOR070C, strain gyp1, hits give low values",0.925 (active)
same,normalized growth,"S. cerevisiae deletion strains, locus YOR080W, strain dia2, hits give low values",0.961
same,normalized growth,"S. cerevisiae deletion strains, locus YOR083W, strain WHI5, hits give low values",0.894
same,normalized growth,"S. cerevisiae deletion strains, locus YOR106W, strain vam3, hits give low values",0.639 (active)
same,normalized growth,"S. cerevisiae deletion strains, locus YOR136W, strain idh2, hits give low values",0.93
same,normalized growth,"S. cerevisiae deletion strains, locus YOR144C, strain elg1, hits give low values",0.816 (active)
same,normalized growth,"S. cerevisiae deletion strains, locus YOR184W, strain ser1, hits give low values",0.812 (active)
same,normalized growth,"S. cerevisiae deletion strains, locus YOR231W, strain MKK1, hits give low values",1
same,normalized growth,"S. cerevisiae deletion strains, locus YOR265W, strain rbl2, hits give low values",0.923 (active)
same,normalized growth,"S. cerevisiae deletion strains, locus YOR270C, strain vph1, hits give low values",0.637 (active)
same,normalized growth,"S. cerevisiae deletion strains, locus YOR290C, strain snf2, hits give low values",0.64 (active)
same,normalized growth,"S. cerevisiae deletion strains, locus YOR316C, strain cot1, hits give low values",0.962
same,normalized growth,"S. cerevisiae deletion strains, locus YPL051W, strain arl3, hits give low values",0.767 (active)
same,normalized growth,"S. cerevisiae deletion strains, locus YPL078C, strain atp4, hits give low values",0.931
same,normalized growth,"S. cerevisiae deletion strains, locus YPL106C, strain sse1, hits give low values",0.823 (active)
same,normalized growth,"S. cerevisiae deletion strains, locus YPL240C, strain hsp82, hits give low values",0.954
same,normalized growth,"S. cerevisiae deletion strains, locus YPL241C, strain CIN2, hits give low values",0.926 (active)
same,normalized growth,"S. cerevisiae deletion strains, locus YPL256C, strain CLN2, hits give low values",1.07
same,normalized growth,"S. cerevisiae deletion strains, locus YPR119W, strain clb2, hits give low values",0.982
same,normalized growth,"S. cerevisiae deletion strains, locus YPR141C, strain kar3, hits give low values",0.963
same,normalized growth,"S. cerevisiae deletion strains, locus YPR163C, strain tif3, hits give low values",0.936
same,normalized growth,"S. cerevisiae deletion strains, locus YPR167C, strain met16, hits give low values",0.84 (active)
same,normalized growth,"S. cerevisiae deletion strains, strain wtn01, hits give low values",0.799 (active)
same,normalized growth,"S. cerevisiae strains, strain wild type, hits give low values",0.635 (active)
